The results in this text go back to PubChem BioAssay (EPA / NIEHS).

Several values for one entry are separate records, joined by “and”; a condition that tells them apart may be missing. Equal values may be shown once. More than one record can exist for a structure, and the calls need not agree. Activity calls are given as the source filed them. Rule for the calls: active = hit-call score of the fitted dose curve at least 0.9, where 1 is the maximum; inactive = score below 0.9.

Read-out in the experiment: 3-Hydroxy-3-Methylglutaryl-CoA Synthase 2 (HMGCS2), HMGCS2 (gene 3158)
The experiment can be described thus: LTEA_HepaRG_HMGCS2: Life Technologies and Expression Analysis (LTEA) Assay for 3-Hydroxy-3-Methylglutaryl-CoA Synthase 2 (HMGCS2) using HepaRG (AID 2283504). Conditions: mRNA level, 48 h; actives raise or lower the signal. How it is done:
LTEA_HepaRG is a cell based, multiplexed-readout assay that uses HepaRG, a human liver cell line, with measurements taken at 48 hours after chemical dosing on a 96-well plate.LTEA_HepaRG_HMGCS2 is one of 102 assay component(s) measured in the LTEA HepaRG cell culture assay. It is a marker of Steatosis.Data from the assay component LTEA_HepaRG_HMGCS2 was analyzed into 1 endpoint. This assay endpoint, LTEA_HepaRG_HMGCS2, was analyzed with bidirectional fitting relative to DMSO as the negative control and baseline of activity. Using a type of inducible reporter, measures of mRNA induction for gain or loss-of-signal activity can be used to understand regulation of transcription factor activity. To generalize the intended target to other relatable targets, this assay endpoint is annotated to the lyase intended target family, where the subfamily is HMG-CoA synthase.
A total of 1060 chemcials from the ToxCast library were tested in eight-point concentration-response experiments. Cell culture and cytotoxicity assays were conducted at Thermo Fisher Scientific's Custom Services facility (Madison, WI). A single lot of human HepaRG cells (Thermo Fisher Scientific, Frederick, MD) was used for the cell culture experiments. 96-well format collagen type I coated plates of human HepaRG cells were prepared using established methods. Briefly, cryopreserved HepaRG cells were thawed, plated at a density of approximately 100,000 cells/well in HepaRG Thaw, Plate, and General Purpose media (HPRG770, Thermo Fisher Scientific), and incubated for 48 hours. 0.5% DMSO was selected as vehicle control to balance the requisite need of DMSO in HepaRG cultures to maintain differentiation (for example, baseline metabolism, proportions of hepatocytes vs. cholangiocytes), while enabling further hepatic receptor pathway activation (for example, PXR and CAR) in response to chemical exposure. 48 hours after plating, the culture medium was replaced with HepaRG Serum-Free Incudtion Media. Cells were exposed to each test chemical in duplicate and maintained in CO2 incubators for another 48 hours. Chemical plates were thawed to room temperature and 200x concentrations of treatment groups were prepared. 8-point conentration-reponse curves were made with the highest exposure at 100 uM, followed by half-log dilutions, all in 0.5% DMSO. Each test plate contained variouse controls, induction positive controls (1mM phenobarbital), cytotoxicity positive controls ([…] aflatoxin B1), vehicle controls (0.5% DMSO), and total lysis controls (0.5% DMSO). Cell morphology images were taken using an Essen IncuCyte FLR automated microscope, with six 96-well plates imaged in about 24 minutes. Images were captured and exported and JPEG files. Spent culture media was transfered to black-well plates for the LDH assay, and remaining media was sorted at -80 C for later use. Cells were treated with RLT buffer and frozen until shipped for gene expression analysis. Total RNA was isolated from the cell suspension in 75 uL of Buffer RLT (Qiagen, Germantown, MD 20874) by Quintiles/Expression Analysis (Durham, NC) using a custom isolation procedure. Total RNA from each plate well was transferred to a preamplification plate. Fluidigm's 96.96 Dynamic ArrayTM (Fluidigm, Amsterdam, the Netherlands) technology was used for gene expression analyses by quantitative reverse transcription polymerase chain reaction (qRT-PCR, performed by Quintiles/Expression Analysis, Durham, NC)89. Standard TaqManTM Assays (Applied Biosystems/ThermoFisher Scientific, Foster City, CA) were used to assess the expression of 93 genes selected based on their selectivity and sensitivity to important hepatic receptors known to be modulated by environmental chemicals; importance in human hepatocyte functionality; and hepatotoxicity. […]
Regarding `CNC(=O)ON=CC(C)(C)SC`, the molecule was classed as inactive.
Same read-out and setting: to `Cc1cc(Cl)ccc1OCC(=O)O` belongs “inactive”; to `CS/C(C)=N/OC(=O)N(C)SN(C)C(=O)O/N=C(\C)SC`, “inactive”; to `O=C(O)COc1nc(Cl)c(Cl)cc1Cl`, “inactive”.
On the same count and under the same terms, to `COP(N)(=O)SC` (stereo not given) belongs “inactive”; to `O=C(O)c1nc(Cl)ccc1Cl`, “inactive”.
With `COc1cnc(OC)n2nc(NS(=O)(=O)c3c(OCC(F)F)cccc3C(F)(F)F)nc12`, the AC50 is 31.8 µM (active).
Turning to `CN(C)C(=S)SSC(=S)N(C)C`, the call was inactive.
Turning to `CCCCNC(=O)n1c(NC(=O)OC)nc2ccccc21`, the molecule was called inactive.
Regarding `C=CCC1=C(C)[C@@H](OC(=O)[C@@H]2[C@@H](C=C(C)C)C2(C)C)CC1=O`, the AC50 was 50 µM (active).
`Cc1c(F)c(F)c(COC(=O)C2C(/C=C(\Cl)C(F)(F)F)C2(C)C)c(F)c1F` (stereo not given): the outcome was inactive.
Still for that read-out and setting: to `CC(C)C1(C)N=C(c2nc3ccccc3cc2C(=O)O)NC1=O` (stereo not given) belongs “inactive”.
Consider `COc1ccc(C(c2ccc(OC)cc2)C(Cl)(Cl)Cl)cc1`, for which the AC50 is 91.8 µM (active).
On the same count and under the same terms, the value for `CC(C)Oc1cc(-n2nc(C(C)(C)C)oc2=O)c(Cl)cc1Cl` was 61.9 µM (active).
Consider `CCCCNC(=O)OCC#CI`, for which the call was inactive.
On the same count and under the same terms, the value for `COP(=S)(OC)Oc1nc(Cl)c(Cl)cc1Cl` was “inactive”.
On to `COC(=O)N(OC)c1ccccc1COc1ccn(-c2ccc(Cl)cc2)n1`, for which the AC50 was 75.3 µM (active).
On the same count and under the same terms, the value for `CC1=C(C(=O)Nc2ccccc2)SCCO1` was 71.8 µM (active).
As to `CCON=C(CC)C1=C(O)CC(c2c(C)cc(C)cc2C)CC1=O` (stereo not given), the outcome was inactive.
The same measure, in the same setting: to `Fc1ccc(Oc2ccnc3cc(Cl)cc(Cl)c23)cc1` belongs “inactive”.
As to `CCCC1COC(Cn2cncn2)(c2ccc(Cl)cc2Cl)O1` (stereo not given), the AC50 is 36.5 µM (active).
For `CC(Oc1ccc(Cl)cc1Cl)C(=O)O` (stereo not given), the call was inactive.
Consider `N#CC(CCc1ccc(Cl)cc1)(Cn1cncn1)c1ccccc1` (stereo not given), for which the half-maximal activity concentration (AC50) was 67.9 µM (active).
Consider `CCOP(=S)(OCC)SCn1c(=O)oc2cc(Cl)ccc21`, for which the call was inactive.
On to `CCCN(CCC)c1c([N+](=O)[O-])cc(S(N)(=O)=O)cc1[N+](=O)[O-]`, for which the call was inactive; the AC50 is 54.1 µM (active) and 73.4 µM (active).
As for `C#CCOS(=O)OC1CCCCC1Oc1ccc(C(C)(C)C)cc1` (stereo not given), the AC50 is 25.6 µM (active).
Still for that read-out and setting: the value for `C=CCC1=C(C)C(OC(=O)C2C(C=C(C)C)C2(C)C)CC1=O` (stereo not given) was 82.1 µM (active) and 80.4 µM (active) and 87.9 µM (active).
`CNC(=S)S`: the outcome was inactive.
As for `CO/C=C(/C(=O)OC)c1ccccc1Oc1cc(Oc2ccccc2C#N)ncn1`, the AC50 was 77.1 µM (active) and 76.2 µM (active) and 72.6 µM (active).
Still for that read-out and setting: to `CCc1nn(C)c(C(=O)NCc2ccc(C(C)(C)C)cc2)c1Cl` belongs 8.88 µM (active); to `O=C(Nc1ccccc1)Nc1ccnc(Cl)c1`, 28.6 µM (active).
For `CCCCOC(=O)c1ccccc1C(=O)OCCCC`, the result was inactive.
The same measure, in the same setting: to `COC(=O)C=C(C)OP(=O)(OC)OC` belongs “inactive”.
Consider `N#Cc1nn(-c2c(Cl)cc(C(F)(F)F)cc2Cl)c(N)c1S(=O)C(F)(F)F` (stereo not given), for which the AC50 was 38.3 µM (active).
On to `CCNc1nc(Cl)nc(NCC)n1`, for which the outcome was inactive.
Same read-out and setting: the value for `CCCCC(CC)COC(=O)c1ccccc1C(=O)OCC(CC)CCCC` (stereo not given) was “inactive”.
With `COC(=O)C(C)Oc1ccc(Oc2ccc(Cl)cc2Cl)cc1` (stereo not given), the AC50 was 17.5 µM (active).
Regarding `COC(=O)c1ccccc1C(=O)OC`, the molecule was classed as inactive.
Turning to `OC(c1ccc(Cl)cc1)(c1cncnc1)c1ccccc1Cl` (stereo not given), the AC50 was 82 µM (active).
